Assay [1] in a line: antimalarial activity against Dd2 strain (AID 2302;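 active = growth inhibition above 50% at the single 2 µM test dose, taken to imply half-maximal potency below 2 µM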;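 note: 0% = DMSO untreated growth and 100% = chloroquine plus artemisinin killed control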). The following applies: P. falciparum Dd2 in RBCs, LDH growth readout, 72 h; at 2 µM; hits give high values.
The nature of assay [2]: HepG2 cytotoxicity, primary screen, cytotoxicity control for P. falciparum antimalarial project, cell-based, ATP luminescence (AID 2303;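 active = inhibition above 50%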;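 note: 0% = DMSO wells and 100% = digitonin-killed cells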). The settings on record: HepG2 viability, 24-48 h, at 10 µM, hits give high values.
The target in assay [3] is L-lactate dehydrogenase (Plasmodium falciparum (isolate CDC / Honduras)) (UniProt Q27743). The assay is described as follows: PfLDH activity inhibition – cell lysate, 3D7 strain, counter-screen for P. falciparum growth inhibition project (AID 2304).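 Note: 0% = vehicle and 100% = reference inhibitor.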 The settings on record: P. falciparum 3D7 crude extract, LDH APAD/NBT absorbance; at 2 µM; hits give high values. For orientation: The purpose of a counterscreen is to sort out artefacts and off-target activity.
Chain of L-lactate dehydrogenase (Plasmodium falciparum (isolate CDC / Honduras)) (Q27743 whole entry, looked up): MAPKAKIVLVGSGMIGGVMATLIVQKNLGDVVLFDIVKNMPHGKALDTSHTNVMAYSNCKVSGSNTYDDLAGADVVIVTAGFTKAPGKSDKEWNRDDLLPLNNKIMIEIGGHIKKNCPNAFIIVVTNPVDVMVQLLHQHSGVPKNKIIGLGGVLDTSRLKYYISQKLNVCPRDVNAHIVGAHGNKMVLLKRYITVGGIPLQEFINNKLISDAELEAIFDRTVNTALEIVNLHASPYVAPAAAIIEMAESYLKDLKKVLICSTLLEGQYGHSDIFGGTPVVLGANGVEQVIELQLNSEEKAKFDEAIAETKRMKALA

Assay [4] in a line: inhibition of 3D7 malaria parasite growth – strain 3D7 (AID 2306).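 Note: 0% = DMSO wells and 100% = chloroquine plus artemisinin control wells.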 The following applies: P. falciparum 3D7 erythrocytic growth, LDH absorbance, 72 h; at 2 µM; hits give high values.
In assay [5] the target is Calcium-dependent protein kinase 1 (Plasmodium falciparum (isolate 3D7)) (UniProt P62344). As to the kind of experiment: PfCDPK1 kinase inhibitors, biochemical, TCAMS library (AID 1159585; cut-off not given, nearly all actives have IC50 up to about 0.98 µM;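 note: inhibitors leave more ATP so luminescence rises with inhibition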). The settings on record: recombinant PfCDPK1, Kinase-Glo ATP depletion luminescence. (In general: Kinase-Glo reads ATP consumption through a luciferase reaction.)
Chain of Calcium-dependent protein kinase 1 (Plasmodium falciparum (isolate 3D7)) (P62344 whole entry, looked up): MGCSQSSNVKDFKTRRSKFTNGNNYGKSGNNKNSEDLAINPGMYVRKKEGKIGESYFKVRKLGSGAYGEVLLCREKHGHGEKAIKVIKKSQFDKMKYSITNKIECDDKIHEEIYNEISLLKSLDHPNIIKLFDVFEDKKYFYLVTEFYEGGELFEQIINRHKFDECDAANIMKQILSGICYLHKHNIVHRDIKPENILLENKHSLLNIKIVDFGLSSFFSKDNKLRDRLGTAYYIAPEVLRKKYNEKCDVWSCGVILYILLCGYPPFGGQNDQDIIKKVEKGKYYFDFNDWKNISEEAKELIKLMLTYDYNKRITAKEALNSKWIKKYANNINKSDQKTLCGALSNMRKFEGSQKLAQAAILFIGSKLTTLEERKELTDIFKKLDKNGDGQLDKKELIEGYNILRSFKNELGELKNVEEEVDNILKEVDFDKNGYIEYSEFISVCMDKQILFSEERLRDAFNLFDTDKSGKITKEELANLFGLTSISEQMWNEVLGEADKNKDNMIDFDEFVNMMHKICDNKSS
In assay [6] the target is Plasmodium falciparum protein kinase 6 (PK6, PF3D7_1337100) (UniProt Q8IDW1). As to the kind of experiment: PfPK6 kinase inhibitors, biochemical, TCAMS library (AID 1159586). The following applies: recombinant PfPK6, Kinase-Glo ATP depletion luminescence.
Chain of Plasmodium falciparum protein kinase 6 (PK6, PF3D7_1337100) (Q8IDW1 1-305): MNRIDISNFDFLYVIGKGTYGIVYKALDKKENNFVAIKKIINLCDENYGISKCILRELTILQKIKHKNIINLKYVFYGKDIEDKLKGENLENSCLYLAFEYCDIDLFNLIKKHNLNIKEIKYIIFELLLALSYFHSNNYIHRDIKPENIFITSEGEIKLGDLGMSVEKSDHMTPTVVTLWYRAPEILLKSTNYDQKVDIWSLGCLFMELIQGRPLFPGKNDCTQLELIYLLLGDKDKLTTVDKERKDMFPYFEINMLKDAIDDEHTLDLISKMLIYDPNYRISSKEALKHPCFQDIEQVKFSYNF
The target in assay [7] is Protein kinase 7 (PK7), Plasmodium falciparum 3D7 (PF3D7_0213400) (UniProt Q7YTF7). As to the kind of experiment: inhibition of Plasmodium PK7 catalytic activity – biochemical, TCAMS antimalarial set, Kinase-Glo luminescence (AID 1159587). The settings on record: recombinant PfPK7, Kinase-Glo ATP depletion luminescence.
Chain of Protein kinase 7 (PK7), Plasmodium falciparum 3D7 (PF3D7_0213400) (Q7YTF7 1-343): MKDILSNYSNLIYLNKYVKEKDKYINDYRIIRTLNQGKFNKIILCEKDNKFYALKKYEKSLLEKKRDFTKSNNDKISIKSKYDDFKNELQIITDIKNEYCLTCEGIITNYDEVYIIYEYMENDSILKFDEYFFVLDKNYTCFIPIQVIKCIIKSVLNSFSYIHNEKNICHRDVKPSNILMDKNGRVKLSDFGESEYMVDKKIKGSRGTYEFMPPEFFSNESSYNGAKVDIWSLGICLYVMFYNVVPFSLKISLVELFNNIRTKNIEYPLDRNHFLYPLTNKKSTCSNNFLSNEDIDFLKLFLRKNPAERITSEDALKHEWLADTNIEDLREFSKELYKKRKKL
In assay [8] the target is Calcium-dependent protein kinase 4 (Plasmodium falciparum (isolate 3D7)) (UniProt Q8IBS5). As to the kind of experiment: PfCDPK4 kinase inhibitors, biochemical, TCAMS library (AID 1159588; cut-off not given, nearly all actives have IC50 up to about 0.91 µM). The settings on record: recombinant PfCDPK4, Kinase-Glo ATP depletion luminescence.
Chain of Calcium-dependent protein kinase 4 (Plasmodium falciparum (isolate 3D7)) (Q8IBS5 whole entry, looked up): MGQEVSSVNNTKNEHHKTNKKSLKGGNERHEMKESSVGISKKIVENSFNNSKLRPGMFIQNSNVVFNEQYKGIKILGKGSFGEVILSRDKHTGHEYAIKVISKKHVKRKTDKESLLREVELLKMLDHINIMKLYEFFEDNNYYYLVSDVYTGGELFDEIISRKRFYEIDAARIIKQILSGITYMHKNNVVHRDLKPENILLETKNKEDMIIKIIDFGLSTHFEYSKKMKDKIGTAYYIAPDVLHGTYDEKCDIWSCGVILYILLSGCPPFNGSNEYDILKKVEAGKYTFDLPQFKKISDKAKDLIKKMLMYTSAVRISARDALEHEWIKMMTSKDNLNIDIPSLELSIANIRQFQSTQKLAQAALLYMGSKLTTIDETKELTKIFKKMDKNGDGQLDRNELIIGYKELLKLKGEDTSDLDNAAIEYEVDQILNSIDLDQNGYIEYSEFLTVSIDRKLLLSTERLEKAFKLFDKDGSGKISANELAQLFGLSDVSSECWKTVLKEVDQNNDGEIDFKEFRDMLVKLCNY

The text below walks through data of PubChem BioAssay.

Unmarked numbers belong to inactive results. For part of these data: Entries with a potency or affinity are not part of this list. Active and inactive are the calls of the source. Unless noted, the rule behind the calls is not given here.

Usually inhibition stands for the change of the read-out against control, counted positive when it falls. In the case of `COc1cccc2c(NN=Cc3cccc(Cl)c3)ccnc12`, the growth inhibition in assay [1] is 77% (active); in assay [4], 101% (active). Also, the inhibition in assay [2] was 19%; in assay [3], 6%. Moreover, the outcome in assay [5], in assay [6], in assay [7] and in assay [8] was inactive.
As to `Cc1cccc2[nH]c(-c3ccc(-c4cccc(CNCc5ccc(S(C)(=O)=O)cc5)c4)s3)nc12`, the growth inhibition was 91% (active) in assay [1] and 100% (active) in assay [4]. The inhibition was 31% in assay [2] and -3% in assay [3]. Further, the result in assay [5], in assay [6], in assay [7] and in assay [8] was inactive.
As for `Cc1nccc2c(NC(=O)N[C@@H]3CCN(c4ncc(C(F)(F)F)cc4Br)C3)cccc12`, the growth inhibition in assay [1] was 27%; in assay [4], 96% (active). The inhibition was 21% in assay [2] and -4% in assay [3]. For the same compound, the result in assay [5], in assay [6], in assay [7] and in assay [8] was inactive.
For the compound `Fc1ccc2c(NN=Cc3ccccc3F)ccnc2c1`, the growth inhibition is 99% (active) in assay [1] and 101% (active) in assay [4]. In addition, the inhibition is 10% in assay [2] and -1% in assay [3]. Further, the outcome in assay [5], in assay [6], in assay [7] and in assay [8] was inactive.
`O=C(/C=C/c1ccc(Cl)c(Cl)c1)NCCCCCN1CCC(NC(=O)Nc2ccc(Cl)cc2F)CC1`: the growth inhibition is 40% in assay [1] and 101% (active) in assay [4]. The inhibition is 100% (active) in assay [2] and -8% in assay [3]. Further, the outcome in assay [5], in assay [6], in assay [7] and in assay [8] was inactive.
For the compound `CCC(C)c1cccc(C(C)CC)c1OCCCON1C(N)=NC(N)=NC1(C)C` (stereo not drawn), the growth inhibition in assay [1] is 98% (active); in assay [4], 91% (active). Further, the inhibition is 51% (active) in assay [2] and -4% in assay [3]. The result in assay [5], in assay [6], in assay [7] and in assay [8] was inactive.
Consider `Clc1cccc(Cl)c1CCNCC1CCN(CC2CCCCC2)CC1`, for which the growth inhibition in assay [1] is 94% (active); in assay [4] it was 98% (active). For the same compound, the values for the inhibition in assay [2] and in assay [3] were 39% and -5%, respectively. Moreover, the result in assay [5], in assay [6], in assay [7] and in assay [8] was inactive.
Turning to `CCOC(=O)CCCCCNC[C@H](O)c1ccccc1`, the growth inhibition is 0% in assay [1] and 98% (active) in assay [4]. Further, the inhibition was 2% in assay [2] and 5% in assay [3]. Further, the outcome in assay [5], in assay [6], in assay [7] and in assay [8] was inactive.
Turning to `COc1ccc(CNCCCCCCCNCc2ccc(Cl)c(Cl)c2)cc1Cl`, the growth inhibition in assay [1] was 18%; in assay [4] it was 90% (active). Further, the inhibition is 27% in assay [2] and 4% in assay [3]. The result in assay [5], in assay [6], in assay [7] and in assay [8] was inactive.
Take `FC(F)(F)COc1ccc2ccccc2c1CCNCCCCNCCc1c(OCC(F)(F)F)ccc2ccccc12`: the growth inhibition was 53% (active) in assay [1] and 100% (active) in assay [4]. In addition, the inhibition was 99% (active) in assay [2] and 0% in assay [3]. Also, the result in assay [5], in assay [6], in assay [7] and in assay [8] was inactive.
With `N#Cc1ccc(C(=O)Nc2cccc(-c3ccc(CN4CCCC4)cc3)c2)cc1`, the growth inhibition is -2% in assay [1] and 99% (active) in assay [4]. Also, the inhibition in assay [2] was 13%; in assay [3], -2%. Further, the outcome in assay [5], in assay [6], in assay [7] and in assay [8] was inactive.
Consider `CCCC(=O)c1cnc2cc(O)ccc2c1Nc1ccccc1C`, for which the growth inhibition in assay [1] is 93% (active); in assay [4] it was 99% (active). The results for the inhibition in assay [2] and in assay [3] were 14% and -8%, respectively. The result in assay [5], in assay [6], in assay [7] and in assay [8] was inactive.
Regarding `COc1cc2c(cc1OC)CN(CCCCc1ccc(NC(=O)c3cc(Cl)cc(Cl)c3)cc1)CC2`, the growth inhibition in assay [1] was 4%; in assay [4] it was 95% (active). Besides, the inhibition in assay [2] is 21%; in assay [3], -3%. Further, the outcome in assay [5], in assay [6], in assay [7] and in assay [8] was inactive.
`O=C(Nc1cccc(CN2CCCN(Cc3ccc(O)cc3)CC2)c1)c1cc2ccccc2s1`: the growth inhibition in assay [1] was 90% (active); in assay [4], 100% (active). Moreover, the results for the inhibition in assay [2] and in assay [3] were 27% and -7%, respectively. The outcome in assay [5], in assay [6], in assay [7] and in assay [8] was inactive.
As for `Cn1c(=N)n(CC(=O)OCc2ccc(OCc3ccccc3)cc2)c2ccccc21`, the values for the growth inhibition in assay [1] and in assay [4] were 74% (active) and 100% (active), respectively. The figures for the inhibition in assay [2] and in assay [3] were 5% and -5%, respectively. For the same compound, the outcome in assay [5], in assay [6], in assay [7] and in assay [8] was inactive.
With `COc1ccc(Br)cc1C1[C@@H]2C(=O)N(c3ccc(Br)cc3)C(=O)[C@@H]2C2(C(=O)O)CC(OCc3ccccc3)CN12` (stereo partly drawn), the figures for the growth inhibition in assay [1] and in assay [4] were 99% (active) and 104% (active), respectively. In addition, the values for the inhibition in assay [2] and in assay [3] were 16% and -2%, respectively. The result in assay [5], in assay [6], in assay [7] and in assay [8] was inactive.
Regarding `O=C(Nc1ccc(Cl)cc1C(=O)Nc1ccncc1)c1ccc(Cl)cc1Cl`, the growth inhibition in assay [1] is 75% (active); in assay [4], 99% (active). The inhibition in assay [2] is 8%; in assay [3], -5%. For the same compound, the result in assay [5], in assay [6], in assay [7] and in assay [8] was inactive.
Regarding `COc1cccc(NC(=O)Nc2ccc(Nc3nc(C)cc(N4CCCC4)n3)cc2)c1`, the growth inhibition is 100% (active) in assay [1] and 101% (active) in assay [4]. Moreover, the results for the inhibition in assay [2] and in assay [3] were 28% and -1%, respectively. Besides, the outcome in assay [5], in assay [6], in assay [7] and in assay [8] was inactive.
As for `CCN1CCC(N(Cc2ccc(-c3ccc(C(F)(F)F)cc3)cc2)C(=O)Cn2c(CCc3cccc(F)c3F)cc(=O)c3c2CCCC3)CC1`, the growth inhibition was 96% (active) in assay [1] and 100% (active) in assay [4]. Moreover, the inhibition was 55% (active) in assay [2] and 0% in assay [3]. Besides, the outcome in assay [5], in assay [6], in assay [7] and in assay [8] was inactive.
For `Cc1cc(N2CCCN(C)CC2)nc(Nc2ccc(Br)cc2)n1`, the values for the growth inhibition in assay [1] and in assay [4] were 14% and 94% (active), respectively. The inhibition in assay [2] is 8%; in assay [3], 7%. For the same compound, the outcome in assay [5], in assay [6], in assay [7] and in assay [8] was inactive.
In the case of `CCN(CC)CCN(Cc1ccc(-c2ccc(C(F)(F)F)cc2)cc1)C(=O)Cn1c(CCc2cccc(F)c2F)nc(=O)c2cc(F)c(F)cc21`, the growth inhibition in assay [1] was 56% (active); in assay [4], 100% (active). The inhibition in assay [2] was 41%; in assay [3], -5%. For the same compound, the outcome in assay [5], in assay [6], in assay [7] and in assay [8] was inactive.
